Measurements as given in the supplement of paper PMC12494721.
Where a name gives a salt, the structure may show the parent alone.

Tests used:
Conditions in all cases: 20 µM; incubation time: 27 h, anaerobic, 37 °C;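 for the amine columns active = adjusted P below 0.05 in both replicates with a change the same way and a mean fold change under 0.8 or over 1.25; inactive = the rest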
[1] = tested on: Clostridium sporogenes DSM 1664; assay: growth (OD595) fold change vs plate DMSO controls (fold change (ratio)); higher = more growth
Procedure, shortened: (§1)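 Each value is the mean of 2 biological replicates, and fold changes above 1.5 were set to NA. The underlying readings were taken at 595 nm from shaken anaerobic mGAM cultures in 96-well plates after 27 h at 37 °C. They were blank-subtracted, corrected for compound background using 20 µM compound solutions in water, and converted to OD with a calibration factor of 5. Growth is the fold change relative to the median of the plate DMSO controls.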

Escherichia coli IAI1 [2] = assay: as above
Procedure, shortened: as §1

[3] = tested on: Klebsiella aerogenes DSM 30053; assay: as above
Procedure, shortened: as §1

[4] = tested on: Ruminococcus gnavus DSM 108212; assay: as above
Procedure, shortened: as §1

[5] = tested on: Klebsiella aerogenes DSM 30053; assay: fold change of Histamine concentration vs plate DMSO controls (fold change (ratio)); higher = more amine produced, active = hit call of the paper (significant change in both replicates, either direction)
Procedure, shortened: (§2)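 Using LC–triple-quadrupole MS with dynamic MRM, amines were quantified against external calibration curves and corrected for drift within each batch. Samples were whole anaerobic mGAM cultures of four gut strains, grown 27 h at 37 °C from OD 0.1 before 1:1 dilution, extracted with cold acetonitrile/methanol containing 0.1% formic acid and centrifuged. Compounds were present at 20 µM final (sweeteners at 50 µM final). The numbers are fold changes versus plate DMSO controls, each the mean of 2 biological replicates.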

[6] = tested on: Clostridium sporogenes DSM 1664; assay: fold change of Tryptamine concentration vs plate DMSO controls (fold change (ratio)); higher = more amine produced, active = hit call of the paper (significant change in both replicates, either direction)
Procedure, shortened: as §2

[7] = tested on: Ruminococcus gnavus DSM 108212; assay: as above
Procedure, shortened: as §2

Escherichia coli IAI1 [8] = assay: fold change of Putrescine concentration vs plate DMSO controls (fold change (ratio)); higher = more amine produced, active = hit call of the paper (significant change in both replicates, either direction)
Procedure, shortened: as §2

[9] = tested on: Klebsiella aerogenes DSM 30053; assay: as above
Procedure, shortened: as §2

Escherichia coli IAI1 [10] = assay: fold change of Cadaverine concentration vs plate DMSO controls (fold change (ratio)); higher = more amine produced, active = hit call of the paper (significant change in both replicates, either direction)
Procedure, shortened: as §2

[11] = tested on: Klebsiella aerogenes DSM 30053; assay: as above
Procedure, shortened: as §2

[12] = tested on: Ruminococcus gnavus DSM 108212; assay: fold change of 2-Phenylethylamine concentration vs plate DMSO controls (fold change (ratio)); higher = more amine produced, active = hit call of the paper (significant change in both replicates, either direction)
Procedure, shortened: as §2

Structure (SMILES)	growth [1]	growth (Escherichia coli IAI1 [2])	growth [3]	growth [4]	fold change of Histamine concentration [5]	fold change of Tryptamine concentration [6]	fold change of Tryptamine concentration [7]	fold change of Putrescine concentration (Escherichia coli IAI1 [8])	fold change of Putrescine concentration [9]	fold change of Cadaverine concentration (Escherichia coli IAI1 [10])	fold change of Cadaverine concentration [11]	fold change of 2-Phenylethylamine concentration [12]
OC(Cc1ccccc1Cl)(Cn1nc[nH]c1=S)C1(Cl)CC1 (configuration not stated)	0.971	1.12	0.969	0.953	1.04 (inactive)	1.02 (inactive)	0.978 (inactive)	0.937 (inactive)	0.96 (inactive)	0.946 (inactive)	0.974 (inactive)	0.951 (inactive)
CC(Cc1ccccc1)NCCC(c1ccccc1)c1ccccc1 (configuration not stated) [Prenylamine lactate]	1.01	0.997	1	1.45	0.979 (inactive)	0.96 (inactive)	0.913 (inactive)	1.37 (inactive)	0.961 (inactive)	0.657 (active)	0.987 (inactive)	0.983 (inactive)
CO[C@]12C[C@@H](COC(=O)c3cncc(Br)c3)CN(C)[C@@H]1Cc1cn(C)c3cccc2c13 [Nicergoline]	0.937	1	1.03	0.96	0.955 (inactive)	0.994 (inactive)	0.968 (inactive)	0.98 (inactive)	0.99 (inactive)	0.908 (inactive)	1.02 (inactive)	0.888 (inactive)
Fc1ccc([C@]2(Cn3cncn3)O[C@H]2c2ccccc2Cl)cc1 (racemic)	0.97	1.01	0.994	1.04	0.991 (inactive)	1.06 (inactive)	0.967 (inactive)	0.935 (inactive)	0.954 (inactive)	1.03 (inactive)	0.982 (inactive)	1.02 (inactive)
COc1cccc(C2(O)CCCCC2CN(C)C)c1 (configuration not stated) [Tramadol hydrochloride]	1.04	0.988	0.985	1.12	1.04 (inactive)	1.06 (inactive)	0.925 (inactive)	1.05 (inactive)	1.02 (inactive)	0.969 (inactive)	1 (inactive)	0.873 (inactive)
Cc1nc(N(C)C)nc(OC(=O)N(C)C)c1C	1.02	1	0.963	1.06	1.01 (inactive)	1.12 (inactive)	0.985 (inactive)	0.905 (inactive)	1 (inactive)	1.02 (inactive)	1 (inactive)	0.945 (inactive)
O=c1c2ccccc2[se]n1-c1ccccc1 [Ebselen]	1.02	1.12	1.14	1.14	0.916 (inactive)	0.823 (inactive)	0.801 (inactive)	1.02 (inactive)	0.959 (inactive)	0.953 (inactive)	0.984 (inactive)	0.851 (inactive)
CNC(=O)Oc1cccc2ccccc12	1.12	0.98	1	0.969	0.989 (inactive)	0.933 (inactive)	0.989 (inactive)	1.06 (inactive)	1.01 (inactive)	0.965 (inactive)	1.01 (inactive)	0.97 (inactive)
C#C[C@]1(O)C=C[C@H]2[C@@H]3CCC4=CC(=O)CC[C@@H]4[C@H]3CC[C@@]21CC [Gestodene]	1.16	1.02	1	0.924	1 (inactive)	1.03 (inactive)	1.01 (inactive)	1.02 (inactive)	0.993 (inactive)	0.995 (inactive)	0.988 (inactive)	0.977 (inactive)
COC(=O)N(OC)c1ccccc1COc1ccn(-c2ccc(Cl)cc2)n1	0.99	0.988	1.07	1.02	1.02 (inactive)	1.02 (inactive)	0.921 (inactive)	1.04 (inactive)	1.02 (inactive)	1.01 (inactive)	1 (inactive)	0.888 (inactive)
CC(C)C[C@H](CN)CC(=O)O [Pregabalin]	0.96	0.982	0.982	0.865	1.06 (inactive)	1.04 (inactive)	1.05 (inactive)	1.03 (inactive)	1 (inactive)	1.02 (inactive)	0.982 (inactive)	1.06 (inactive)
NC(=O)C[S+]([O-])C(c1ccccc1)c1ccccc1 (configuration not stated) [Modafinil]	0.82	0.705	0.712	0.795	0.949 (inactive)	1.1 (inactive)	1.03 (inactive)	1.01 (inactive)	0.987 (inactive)	0.99 (inactive)	1 (inactive)	1.06 (inactive)
CCCC(C)C1(CC)C(=O)NC(=O)NC1=O (configuration not stated) [Pentobarbital]	1.06	1.08	0.979	0.814	1.07 (inactive)	0.993 (inactive)	1.02 (inactive)	1.1 (inactive)	1.02 (inactive)	1.01 (inactive)	0.988 (inactive)	1.04 (inactive)
COc1ccc(C(=O)N2CCCC2=O)cc1 [Aniracetam]	0.932	0.978	1.04	0.771	0.853 (inactive)	1.09 (inactive)	1.03 (inactive)	0.929 (inactive)	0.976 (inactive)	1.02 (inactive)	1.01 (inactive)	1.03 (inactive)
c1ccc2c(c1)-c1cccc3cccc-2c13 [Fluoranthene]	0.942	0.967	0.964	1.01	1.04 (inactive)	1.01 (inactive)	1.02 (inactive)	0.995 (inactive)	1.01 (inactive)	1.01 (inactive)	0.976 (inactive)	1.04 (inactive)
CC1(C)C(C(=O)OC(C#N)c2cccc(Oc3ccccc3)c2)C1(C)C (configuration not stated)	0.931	1.02	1.01	1.15	1 (inactive)	1.06 (inactive)	1.17 (inactive)	0.937 (inactive)	0.987 (inactive)	0.982 (inactive)	1 (inactive)	1.25 (inactive)
CON(C)C(=O)Nc1ccc(Cl)c(Cl)c1	1.07	1.01	1.01	1.07	0.924 (inactive)	1.02 (inactive)	0.969 (inactive)	0.982 (inactive)	1.02 (inactive)	1.02 (inactive)	1 (inactive)	0.976 (inactive)
Cc1cc(C(F)(C(F)(F)F)C(F)(F)F)ccc1NC(=O)c1cccc(I)c1C(=O)NC(C)(C)CS(C)(=O)=O	1.23	0.991	1.02	0.917	1 (inactive)	0.921 (inactive)	0.939 (inactive)	0.989 (inactive)	1 (inactive)	1 (inactive)	0.987 (inactive)	0.908 (inactive)
CCn1cc(C(=O)O)c(=O)c2cc3c(cc21)OCO3 [Oxolinic acid]	0	0.0401	0.348	0.896	0.275 (active)	0.0614 (active)	1 (inactive)	0.59 (active)	1.08 (inactive)	0.227 (active)	0.976 (inactive)	0.959 (inactive)
CC(O)(CS(=O)(=O)c1ccc(F)cc1)C(=O)Nc1ccc(C#N)c(C(F)(F)F)c1 (configuration not stated) [Bicalutamide]	1.06	1.01	1.08	1.15	0.914 (inactive)	1.09 (inactive)	1.06 (inactive)	1.08 (inactive)	0.973 (inactive)	1.01 (inactive)	1.02 (inactive)	1.04 (inactive)
Nc1nc(N)nc(NC2CC2)n1 [Cyromazine]	1.07	1.02	1.01	1.03	0.979 (inactive)	1.02 (inactive)	0.995 (inactive)	1.02 (inactive)	1.03 (inactive)	0.979 (inactive)	1 (inactive)	1 (inactive)
C[C@@H]1CN([C@H]2CC[C@](C#N)(c3ccc(F)cc3)CC2)CC[C@]1(C(=O)O)c1ccccc1 [Levocabastine hydrochloride]	1.17	1.09	1.02	1.07	1.03 (inactive)	1.04 (inactive)	1 (inactive)	1.02 (inactive)	1 (inactive)	0.916 (inactive)	0.999 (inactive)	0.949 (inactive)
Fc1ccc(Oc2ccnc3cc(Cl)cc(Cl)c23)cc1	1.06	1.01	1.02	1.04	1.02 (inactive)	1.01 (inactive)	0.957 (inactive)	1.05 (inactive)	1.02 (inactive)	0.961 (inactive)	1 (inactive)	0.915 (inactive)
CCCCN(CCCC)N=O [DBNA (N-nitrosodibutylamine)]	0.789	0.729	0.673	0.238	1.03 (inactive)	1.01 (inactive)	1.01 (inactive)	1.03 (inactive)	1.02 (inactive)	1.05 (inactive)	1.01 (inactive)	1.01 (inactive)
CO/C=C(/C(=O)OC)c1ccccc1COc1cccc(C(F)(F)F)n1	1.04	1.03	1.05	0.952	0.977 (inactive)	1.02 (inactive)	0.996 (inactive)	1.06 (inactive)	1 (inactive)	1 (inactive)	1 (inactive)	0.98 (inactive)
CN(C)C(=O)Oc1ccc[n+](C)c1 [Pyridostigmine iodide]	1.02	0.975	1	0.901	1.05 (inactive)	0.975 (inactive)	1.01 (inactive)	0.993 (inactive)	0.98 (inactive)	1.01 (inactive)	1.03 (inactive)	1.02 (inactive)
